Source: PubChem BioAssay AID1159580 (chemical genetic matrix, 2015)
The campaign covered roughly 5,500 compounds. About 2,000 (36%) were called active. Another 18% or so got no clear call; they are omitted. No stated cut-off is given here; in the data, active means normalized growth mostly below about 0.91 (no sharp cut-off); inconclusive means no clear call, values can overlap the other calls; inactive means mostly above about 0.92. The list shows a part of the results.

Assay: chemical genetic growth profiling, strain panel (AID 1159580);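 further: tested at 20 µM; growth read once vehicle control cultures reached saturation at 30 °C; 1 = growth at the plate median or of vehicle wells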
Settings: S. cerevisiae deletion strains, growth OD

Measured: normalized growth

COc1c(-c2coc3cc4c(cc3c2=O)CC(OC(C)=O)C(C)(C)O4)ccc2c1C=CC(C)(C)O2 (stereo not given)
inactive: locus YAL021C, strain ccr4, stronger effect = lower value 1.01 | locus YAL026C, strain drs2, stronger effect = lower value 1.04 | locus YAL030W, strain snc1, stronger effect = lower value 1.03 | locus YBL061C, strain skt5, stronger effect = lower value 1.02 | locus YBR009C, strain hhf1, stronger effect = lower value 1.02 | locus YBR023C, strain chs3, stronger effect = lower value 1.03 | locus YBR171W, strain sec66, stronger effect = lower value 1.05 | locus YBR231C, strain swc5, stronger effect = lower value 1.05 | locus YBR279W, strain paf1, stronger effect = lower value 1.03 | locus YCL011C, strain gbp2, stronger effect = lower value 1.04 | locus YCL016C, strain dcc1, stronger effect = lower value 1.03 | locus YCL061C, strain MRC1, stronger effect = lower value 1.03 | locus YCL069W, strain vba3, stronger effect = lower value 1.04 | locus YCR088W, strain abp1, stronger effect = lower value 1.04 | locus YDL005C, strain med2, stronger effect = lower value 1.04 | locus YDL040C, strain nat1, stronger effect = lower value 1.03 | locus YDR001C, strain nth1, stronger effect = lower value 1.03 | locus YDR069C, strain doa4, stronger effect = lower value 1.03 | locus YDR137W, strain rgp1, stronger effect = lower value 1.08 | locus YDR159W, strain sac3, stronger effect = lower value 1.05 | locus YDR195W, strain ref2 1.05 | locus YDR297W, strain sur2, stronger effect = lower value 1.03 | locus YDR334W, strain swr1, stronger effect = lower value 1.03 | locus YDR335W, strain msn5, stronger effect = lower value 1.03 | locus YDR392W, strain spt3, stronger effect = lower value 0.945 | locus YEL003W, strain gim4, stronger effect = lower value 1.03 | locus YEL037C, strain rad23, stronger effect = lower value 1.02 | locus YEL061C, strain CIN8 (second series), stronger effect = lower value 1.04 | locus YER015W, strain faa2, stronger effect = lower value 1.03 | locus YER016W, strain bim1, stronger effect = lower value 1.03 | locus YER111C, strain swi4, stronger effect = lower value 1.02 | locus YER155C, strain BEM2 (second series), stronger effect = lower value 1.03 | locus YFR010W, strain ubp6, stronger effect = lower value 1.03 | locus YGL167C, strain pmr1, stronger effect = lower value 1.03 | locus YGL173C, strain kem1, stronger effect = lower value 1.03 | locus YGL227W, strain vid30, stronger effect = lower value 1.04 | locus YGL240W, strain doc1, stronger effect = lower value 1.03 | locus YGL253W, strain hxk2, stronger effect = lower value 1.04 | locus YHR013C, strain ard1, stronger effect = lower value 1.03 | locus YHR027C, strain rpn1, stronger effect = lower value 1.02 | locus YHR030C, strain SLT2, stronger effect = lower value 0.961 | locus YHR079C, strain IRE1, stronger effect = lower value 0.947 | locus YHR142W, strain chs7, stronger effect = lower value 1.05 | locus YJL092W, strain hpr5, stronger effect = lower value 1.04 | locus YJL095W, strain BCK1 (second series), stronger effect = lower value 1.03 | locus YJL095W, strain BCK1, stronger effect = lower value 0.973 | locus YJL115W, strain asf1, stronger effect = lower value 1.04 | locus YJL129C, strain trk1, stronger effect = lower value 1.06 | locus YJL154C, strain vps35, stronger effect = lower value 1.03 | locus YJL164C, strain tpk1, stronger effect = lower value 1.03 | locus YJL166W, strain qcr8, stronger effect = lower value 1.03 | locus YJL187C, strain SWE1, stronger effect = lower value 1.02 | locus YJR066W, strain TOR1, stronger effect = lower value 0.973 | locus YKL160W, strain elf1, stronger effect = lower value 1.04 | locus YKR026C, strain gcn3, stronger effect = lower value 1.04 | locus YKR091W, strain srl3, stronger effect = lower value 1.02 | locus YLL001W, strain dnm1, stronger effect = lower value 1.03 | locus YLL026W, stronger effect = lower value 1.02 | locus YLL041C, strain sdh2, stronger effect = lower value 1.02 | locus YLR027C, strain aat2, stronger effect = lower value 1.03 | locus YLR113W, strain HOG1, stronger effect = lower value 0.934 | locus YLR221C, strain rsa3, stronger effect = lower value 1.03 | locus YLR258W, strain gsy2, stronger effect = lower value 1.03 | locus YLR262C, strain YPT6 (second series), stronger effect = lower value 1.07 | locus YLR320W, strain mms22, stronger effect = lower value 1.03 | locus YLR342W, strain FKS1, stronger effect = lower value 1.03 | locus YLR357W, strain rsc2, stronger effect = lower value 1.04 | locus YLR370C, strain arc18, stronger effect = lower value 1.03 | locus YLR384C, strain iki3, stronger effect = lower value 1.02 | locus YML120C, strain ndi1, stronger effect = lower value 1.03 | locus YMR058W, strain fet3, stronger effect = lower value 1.04 | locus YMR125W, strain sto1, stronger effect = lower value 1.03 | locus YMR129W, stronger effect = lower value 1.03 | locus YMR205C, strain PFK2, stronger effect = lower value 1.04 | locus YMR231W, strain pep5, stronger effect = lower value 1.03 | locus YNL071W, strain lat1, stronger effect = lower value 1.03 | locus YNL183C, strain NPR1, stronger effect = lower value 0.925 | locus YNL209W, strain ssb2, stronger effect = lower value 1.03 | locus YNL248C, strain rpa49, stronger effect = lower value 1.03 | locus YNL322C, strain KRE1 (second series), stronger effect = lower value 1.02 | locus YNR049C, strain mso1, stronger effect = lower value 1.03 | locus YOR001W, strain rrp6, stronger effect = lower value 1.02 | locus YOR070C, strain gyp1, stronger effect = lower value 1.02 | locus YOR080W, strain dia2, stronger effect = lower value 1.02 | locus YOR083W, strain WHI5, stronger effect = lower value 1.03 | locus YOR106W, strain vam3, stronger effect = lower value 1.06 | locus YOR231W, strain MKK1, stronger effect = lower value 0.957 | locus YOR265W, strain rbl2, stronger effect = lower value 1.02 | locus YOR270C, strain vph1, stronger effect = lower value 1.03 | locus YOR290C, strain snf2, stronger effect = lower value 0.999 | locus YPL051W, strain arl3, stronger effect = lower value 1.03 | locus YPL078C, strain atp4, stronger effect = lower value 1.04 | locus YPL106C, strain sse1, stronger effect = lower value 1.05 | locus YPL240C, strain hsp82, stronger effect = lower value 1.02 | locus YPL256C, strain CLN2, stronger effect = lower value 0.958
